Measurements taken from PubChem BioAssay.
Activity calls are given as the source filed them.

Assays:
[1] = system: Plasmodium falciparum Sir2 (PF13_0152, Sir2A); test: pfSir2 binders on small-molecule microarrays, primary screen, biochemical, small-molecule microarray, 635 nm fluorescence (AID 1098); details: small-molecule microarray binding, fluorescence 635 nm; higher = more signal;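 also: score merges spot fluorescence intensity with its signal-to-noise ratio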
[2] = small-molecule microarray binders of probe aDKK1, primary screen, biochemical, biotinylated probe, 635/667 nm fluorescence (AID 1099); details: higher = more signal;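 also: score merges 667nm spot fluorescence with signal to noise across triplicate slides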
[3] = small-molecule microarray binders of probe aCHRDL2, primary screen, biochemical, biotinylated probe, 635/667 nm fluorescence (AID 1100); details: higher = more signal
[4] = splicing luciferase reporter signal modulators, primary screen, spliceosome inhibition project, cell-based, HEK293, splice +/- reporter (AID 1101); details: luminescence, 24 h, higher = more signal, called active from +8 up or from −8 down;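 also: HEK293 cells carrying a splicing-competent luciferase reporter gene; test concentration not given here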
[5] = target: Fibroblast growth factor 10 (Homo sapiens) (UniProt O15520); test: FGF10 binders on small-molecule microarrays, primary screen, biochemical, small-molecule microarray, 635 nm fluorescence (AID 1102); details: FGF10 binding, fluorescence 635 nm, higher = more signal
[6] = system: glycogen synthase kinase-3 (GSK3A per assay name; protocol says GSK3B); test: GSK3 binders on small-molecule microarrays, primary screen, biochemical, small-molecule microarray, 635 nm fluorescence, GSK3A (AID 1103); details: small-molecule microarray binding, fluorescence 635 nm; higher = more signal; also: the record names both GSK3A and GSK3B
[7] = target: Epidermal growth factor receptor (Homo sapiens) (UniProt P00533); test: EGFR binders on small-molecule microarrays, primary screen, biochemical, small-molecule microarray, 635 nm fluorescence (AID 1104); details: EGFR binding, higher = more signal;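 also: score merges 667 nm emission intensity with spot signal to noise over triplicate slides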
[8] = target: Follistatin-related protein 3 (Homo sapiens) (UniProt O95633); test: FSTL3 binders on small-molecule microarrays, primary screen, biochemical, small-molecule microarray, 635 nm fluorescence (AID 1105); details: FSTL3 binding, higher = more signal;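 also: score merges emission near 667 nm and signal to noise per printed spot across three slides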
[9] = target: Dickkopf-related protein 1 (Homo sapiens) (UniProt O94907); test: DKK1 binders on small-molecule microarrays, primary screen, biochemical, small-molecule microarray, 635 nm fluorescence scan (AID 1106); details: DKK1 binding, higher = more signal;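 also: score merges emission near 667 nm with signal to noise over three replicate slides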
[10] = system: Inhibin beta A chain (activin A); test: INHBA (activin A) binders on microarrays, primary screen, biochemical, small-molecule microarray, 635 nm fluorescence scan (AID 1107); details: small-molecule microarray binding, higher = more signal;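 also: mouse activin A protein probed at 4.33 µg/mL on printed slides; score merges bound-protein fluorescence near 667 nm with spot signal-to-noise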
[11] = system: Human papillomavirus type 1a protein E7 (residues 44-93); test: HPV1a E7 fragment binders on microarrays, primary screen, biochemical, small-molecule microarray, residues 44-93, 635 nm fluorescence (AID 1108); details: small-molecule microarray binding, fluorescence 635 nm; higher = more signal;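 also: E7 fragment applied at 1 µg/mL in TBST for 1 h at 4 C; score combines spot fluorescence with its signal to noise ratio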
[12] = modulators of HCV replicon luciferase signal, primary screen, HCV replication inhibitor project, Huh7 cells, luciferase reporter (AID 1109); details: 48 h, higher = more signal;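 also: huh7 hepatoma cells harbouring a luciferase neomycin HCV replicon reporter; luciferase luminescence as measure of HCV replicon replication; test concentration not given here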
[13] = target: Left-right determination factor 2 (Homo sapiens) (UniProt O00292); test: LEFTY2 binders on small-molecule microarrays, primary screen, biochemical, small-molecule microarray, 635 nm fluorescence scan (AID 1110); details: LEFTY2 binding, higher = more signal
[14] = target: Calmodulin-1 (Homo sapiens) (UniProt P0DP23); test: CALM1 binders on microarrays, EGTA buffer, profiling panel, biochemical, small-molecule microarray, Cy5-labelled CALM1 (AID 1111); details: Cy5-CALM1 binding fluorescence, higher = more signal;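 also: labelled calmodulin applied in Tris saline Tween buffer holding calcium plus EGTA and DTT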
[15] = target: Calmodulin-1 (Homo sapiens) (UniProt P0DP23); test: calcium-bound CALM1 binders on microarrays, profiling panel, artefact control for SMM control-protein annotation, biochemical, small-molecule microarray, Cy5-labelled CALM1, plus calcium (AID 1112); details: Cy5-CALM1 binding fluorescence, higher = more signal;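 also: score merges spot fluorescence with signal to noise from triplicate slides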
[16] = small-molecule microarray binders of probe aWnt5a, primary screen, biochemical, biotinylated probe, 635/667 nm fluorescence (AID 1113); details: higher = more signal;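 also: score merges 667 nm fluorescence intensity with signal-to-noise per printed feature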
[17] = small-molecule microarray binders of probe aShh, primary screen, biochemical, biotinylated probe, 635/667 nm fluorescence (AID 1114); details: higher = more signal;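 also: probe is biotin-labelled aShh protein from a stem cell growth factor screen; measures binding of labelled protein to compounds printed on the slide; score merges feature fluorescence at 667 nm with signal-to-noise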
[18] = small-molecule microarray binders of probe aNog, primary screen, biochemical, biotinylated probe, 635/667 nm fluorescence (AID 1115); details: higher = more signal;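 also: probe is biotinylated aNog protein used at 0.15 µg/mL for 1 h at 4 C; z-score combines 667 nm fluorescence of each spot with its signal to noise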
[19] = target: Torsin-1A-interacting protein 1 (Homo sapiens) (UniProt Q5JTV8); test: LAP1 binders from COS7 cell lysate, primary screen, small-molecule microarray, 635/667 nm fluorescence (AID 1116); details: COS7-hLAP1 lysate binding, 635 nm fluorescence, higher = more signal
[20] = target: Alpha-bungarotoxin (Bungarus multicinctus) (UniProt P60615); test: alpha-bungarotoxin binders on microarray, profiling panel, artefact control for SMM control protein annotation, biochemical, small-molecule microarray, Alexa647 label, 635/667 nm fluorescence (AID 1117); details: alpha-BTX-A647 binding fluorescence, higher = more signal
Alpha-bungarotoxin (Bungarus multicinctus), sequence (P60615 whole entry, looked up): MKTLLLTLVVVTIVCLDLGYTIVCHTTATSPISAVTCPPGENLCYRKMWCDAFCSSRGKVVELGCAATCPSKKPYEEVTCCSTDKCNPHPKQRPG

Torsin-1A-interacting protein 1 (Homo sapiens), sequence (Q5JTV8 whole entry, looked up): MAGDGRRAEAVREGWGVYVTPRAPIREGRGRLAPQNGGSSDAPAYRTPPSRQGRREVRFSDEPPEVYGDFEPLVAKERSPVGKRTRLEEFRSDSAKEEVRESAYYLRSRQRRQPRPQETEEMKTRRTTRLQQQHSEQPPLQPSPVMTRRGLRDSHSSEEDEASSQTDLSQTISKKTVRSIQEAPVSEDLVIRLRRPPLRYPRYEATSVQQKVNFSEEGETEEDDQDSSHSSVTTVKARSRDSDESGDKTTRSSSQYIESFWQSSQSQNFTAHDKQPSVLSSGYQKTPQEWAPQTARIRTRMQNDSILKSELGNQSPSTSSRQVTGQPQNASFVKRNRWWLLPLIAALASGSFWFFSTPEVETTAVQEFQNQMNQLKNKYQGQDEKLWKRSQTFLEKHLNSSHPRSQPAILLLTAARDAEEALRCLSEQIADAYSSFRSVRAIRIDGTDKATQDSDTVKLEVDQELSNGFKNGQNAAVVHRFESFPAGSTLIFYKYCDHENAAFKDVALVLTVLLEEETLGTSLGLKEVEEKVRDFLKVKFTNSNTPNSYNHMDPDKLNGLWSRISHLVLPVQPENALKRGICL
Fibroblast growth factor 10 (Homo sapiens), sequence (O15520 whole entry, looked up): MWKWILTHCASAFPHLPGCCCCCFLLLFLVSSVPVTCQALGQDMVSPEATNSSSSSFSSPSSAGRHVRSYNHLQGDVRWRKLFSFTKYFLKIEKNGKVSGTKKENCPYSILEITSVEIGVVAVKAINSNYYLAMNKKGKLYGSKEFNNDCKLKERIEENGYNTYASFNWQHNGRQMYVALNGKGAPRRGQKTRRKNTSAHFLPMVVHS
Dickkopf-related protein 1 (Homo sapiens), sequence (O94907 whole entry, looked up): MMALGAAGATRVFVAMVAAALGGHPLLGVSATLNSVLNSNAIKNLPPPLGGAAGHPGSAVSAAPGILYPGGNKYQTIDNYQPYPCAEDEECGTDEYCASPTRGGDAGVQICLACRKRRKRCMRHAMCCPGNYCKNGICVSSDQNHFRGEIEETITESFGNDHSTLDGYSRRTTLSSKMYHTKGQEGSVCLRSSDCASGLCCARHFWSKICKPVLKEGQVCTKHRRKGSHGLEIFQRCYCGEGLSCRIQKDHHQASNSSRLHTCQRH
Follistatin-related protein 3 (Homo sapiens), sequence (O95633 whole entry, looked up): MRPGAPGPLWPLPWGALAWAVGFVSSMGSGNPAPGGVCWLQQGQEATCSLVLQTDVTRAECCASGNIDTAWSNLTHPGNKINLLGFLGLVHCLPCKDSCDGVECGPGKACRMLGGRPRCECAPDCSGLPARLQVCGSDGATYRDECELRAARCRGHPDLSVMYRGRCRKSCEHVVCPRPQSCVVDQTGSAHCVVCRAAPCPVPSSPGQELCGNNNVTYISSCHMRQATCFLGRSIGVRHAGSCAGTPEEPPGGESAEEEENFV
Epidermal growth factor receptor (Homo sapiens), sequence (P00533 whole entry, looked up): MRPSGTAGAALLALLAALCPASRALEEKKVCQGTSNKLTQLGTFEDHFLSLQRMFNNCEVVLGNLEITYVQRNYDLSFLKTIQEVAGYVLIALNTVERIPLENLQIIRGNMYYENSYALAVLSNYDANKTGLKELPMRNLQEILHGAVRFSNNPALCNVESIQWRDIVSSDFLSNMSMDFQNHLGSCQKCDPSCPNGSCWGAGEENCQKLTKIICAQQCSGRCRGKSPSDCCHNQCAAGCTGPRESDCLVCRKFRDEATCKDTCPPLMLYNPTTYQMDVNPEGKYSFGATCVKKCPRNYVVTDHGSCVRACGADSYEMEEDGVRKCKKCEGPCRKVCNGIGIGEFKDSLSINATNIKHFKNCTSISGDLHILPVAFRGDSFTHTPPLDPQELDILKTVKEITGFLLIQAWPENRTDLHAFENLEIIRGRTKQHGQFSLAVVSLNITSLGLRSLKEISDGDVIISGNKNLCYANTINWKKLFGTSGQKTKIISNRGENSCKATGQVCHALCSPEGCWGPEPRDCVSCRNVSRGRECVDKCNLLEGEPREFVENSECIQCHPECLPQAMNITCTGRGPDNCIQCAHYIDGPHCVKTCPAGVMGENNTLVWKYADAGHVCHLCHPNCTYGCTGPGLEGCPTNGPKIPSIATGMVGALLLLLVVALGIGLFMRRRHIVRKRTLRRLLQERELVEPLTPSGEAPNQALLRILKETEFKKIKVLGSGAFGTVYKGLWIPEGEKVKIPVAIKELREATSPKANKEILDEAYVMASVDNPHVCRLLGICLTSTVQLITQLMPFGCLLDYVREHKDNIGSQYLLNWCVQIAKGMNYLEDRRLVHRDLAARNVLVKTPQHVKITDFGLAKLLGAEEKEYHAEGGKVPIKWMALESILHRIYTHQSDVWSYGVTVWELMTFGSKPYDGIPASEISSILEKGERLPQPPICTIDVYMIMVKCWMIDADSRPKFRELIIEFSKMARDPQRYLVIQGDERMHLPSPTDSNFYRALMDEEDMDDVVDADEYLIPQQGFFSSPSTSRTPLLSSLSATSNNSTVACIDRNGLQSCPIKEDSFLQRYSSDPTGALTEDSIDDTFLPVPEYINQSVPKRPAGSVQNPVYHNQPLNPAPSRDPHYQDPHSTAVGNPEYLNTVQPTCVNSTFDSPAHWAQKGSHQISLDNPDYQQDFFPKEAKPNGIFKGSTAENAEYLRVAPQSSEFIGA
Left-right determination factor 2 (Homo sapiens), sequence (O00292 whole entry, looked up): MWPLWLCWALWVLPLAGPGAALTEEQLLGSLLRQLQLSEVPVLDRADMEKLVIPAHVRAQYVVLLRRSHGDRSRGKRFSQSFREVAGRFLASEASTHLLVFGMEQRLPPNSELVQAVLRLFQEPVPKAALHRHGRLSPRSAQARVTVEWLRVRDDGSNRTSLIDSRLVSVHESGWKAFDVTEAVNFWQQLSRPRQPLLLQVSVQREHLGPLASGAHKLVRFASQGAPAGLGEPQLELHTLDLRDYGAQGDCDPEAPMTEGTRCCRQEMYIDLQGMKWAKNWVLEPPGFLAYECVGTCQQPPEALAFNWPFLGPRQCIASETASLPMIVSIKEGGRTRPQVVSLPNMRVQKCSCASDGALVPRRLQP

| Structure (SMILES) | composite z-score [1] | composite z-score [2] | composite z-score [3] | z-score [4] | composite z-score [5] | composite z-score [6] | composite z-score [7] | composite z-score [8] | composite z-score [9] | composite z-score [10] | composite z-score [11] | z-score [12] | composite z-score [13] | composite z-score [14] | composite z-score [15] | composite z-score [16] | composite z-score [17] | composite z-score [18] | composite z-score [19] | composite z-score [20] |
| --- | --- | --- | --- | --- | --- | --- | --- | --- | --- | --- | --- | --- | --- | --- | --- | --- | --- | --- | --- | --- |
| CC(C)C[C@@H]1NC(=O)[C@H]2C[C@@H](C(=O)O)[C@@H](c3cccc(OCCO)c3)N2C1=O | 0.524 | 0.0083 | 0.677 | 0.256 (inactive) | 0.0039 | 0.969 | 0.193 | 1.2 | 1.11 | 1.19 | -0.239 | 2.62 | 0.779 | -0.418 | -0.2 | -0.0704 | -0.0289 | -0.0503 | 0.884 | 0.209 |
| O=C1NC(=O)C2C1C=CC(C(O)c1ccc(F)cc1)N2Nc1ccc(Cl)cc1Cl (stereo not given) | -0.315 | 0.96 | 1.12 | 1.65 (inactive) | 0.327 | -0.923 | -0.416 | -0.194 | -0.459 | 0.924 | 0.379 | -0.659 | -0.752 | 0.805 | 1 | -0.0403 | 0.867 | 0.993 | 0.68 | 0.712 |
| CCCCC(=C=CC[C@H](O)c1ccccc1OCCO)CCO | 0.653 | -0.182 | -0.0244 | -0.25 (inactive) | 0.27 | -0.123 | -0.689 | -0.569 | -0.429 | 0.754 | 0.5 | -1.69 | -0.115 | -0.541 | -0.533 | -0.0031 | -0.108 | 0.0796 | 0.228 | 0.124 |
| [N-]=[N+]=Nc1ccccc1C[C@]1(C(=O)N2CCCCC2)N=C(c2ccc(OCCCO)cc2)O[C@H]1c1ccccc1 | 1.46 | 1.01 | 1.11 | -0.117 (inactive) | 1.25 | 0.952 | 0.102 | 0.616 | 0.26 | 0.781 | -0.0987 | -2.42 | 0.0344 | 1.8 | 0.727 | 0.0101 | 0.202 | -0.544 | 0.824 | 1.93 |
| CC(C)c1ccc(NN2C(C(O)c3ccccc3)C=CC3C(=O)N(c4ccccc4)C(=O)C32)cc1 (stereo not given) | 1.26 | 1.25 | 0.98 | -0.648 (inactive) | 0.715 | 0.522 | -0.144 | 0.634 | -0.624 | 0.546 | 1.33 | 0.618 | -0.636 | 0.793 | 0.7 | 0.235 | 0.171 | 0.0811 | 0.588 | 1.67 |
| COC(=O)[C@H]1N=C(c2ccc(OCCCO)cc2)O[C@H]1c1ccccc1N=[N+]=[N-] | 1.08 | 0.927 | 1.34 | -0.977 (inactive) | -0.0781 | 0.205 | -0.454 | -0.359 | -0.529 | 1.21 | 1.05 | -1.78 | -0.223 | 0.203 | 0.28 | 0.16 | 0.468 | 1.29 | 0.451 | 1.08 |
| COc1cc2c(cc1OC)CN(C(=O)[C@@H]1[C@H]3C(=O)O[C@H](c4ccccc4)[C@H](c4ccccc4)N3[C@H](c3ccc(O)cc3)[C@@]13C(=O)Nc1ccc(C#CC4=CCCCC4)cc13)CC2 | 1.39 | 0.716 | 0.586 | -0.101 (inactive) | 0.975 | 1.28 | 0.452 | 1.03 | 0.453 | 0.475 | 0.244 | -1.49 | 0.512 | 1.07 | 0.319 | 0.0044 | -0.011 | 0.14 | 0.635 | 0.891 |
| O=C1O[C@@H](c2ccccc2)[C@@H](c2ccccc2)N2[C@@H](c3ccc(OCCO)cc3)[C@]3(C(=O)Nc4ccc(C#CC5=CCCCC5)cc43)[C@@H](C(=O)Nc3nc4ccccc4s3)[C@H]12 | 1.63 | -0.127 | -1.13 | -0.61 (inactive) | 1.01 | 0.489 | 0.554 | 0.0685 | -0.188 | -0.289 | 0.597 | -1.88 | -0.005 | 0.516 | -0.188 | 0.0243 | -0.708 | 0.704 | 0.0065 | 0.4 |
| CC(C)(C)OC(=O)CC[C@@]1(C(N)=O)N=C(c2ccc(OCCCO)cc2)O[C@@H]1c1ccccc1CN=[N+]=[N-] | 0.469 | 1.42 | 1.08 | -0.169 (inactive) | 1.48 | 1.1 | 0.0813 | 0.211 | -0.105 | 0.854 | 1.35 | 0.0506 | -0.0243 | 2.47 | 1.9 | 0.188 | 0.553 | 1.52 | 1.48 | 2.58 |
| C=CCC(OC(C)=O)[C@@H]1[C@@H](N(Cc2ccc(-c3ccccc3)cc2)C(=O)Cc2ccc(OC)cc2)c2cc(OCCCO)ccc2N1C(=O)Cc1ccc(OC)cc1 (stereo not given in full) | -0.214 | 0.642 | 0.327 | -0.581 (inactive) | 0.0842 | -0.0794 | -0.0897 | -0.147 | -0.191 | 1.59 | -0.37 | -0.496 | 0.055 | 0.194 | 0.7 | 0.055 | -0.229 | -0.128 | 0.468 | 0.171 |
